The text below walks through data of PubChem BioAssay (Tox21).

Inconclusive results are not listed. Activity calls are given as the source filed them. Calls follow the shape of the dose curve; as a rule, active = well fitted activation curve with a large enough effect in the repeat runs; inconclusive = weak or mixed curves; inactive = flat fitted curve, though single readings scatter.

The experiment in a line: A CellTox Green Cytotoxicity Assay to monitor cytotoxicity in HEK293 cells - 8 hour (AID 1224884). Also: nearly all actives have a fitted effect of over 35% in size. The conditions noted are these: CellTox Green fluorescence; series mostly up to 76.8 µM. The text has this:
National Center for Advancing Translational Sciences [NCATS]
NIH Chemical Genomics Center [NCGC]
U.S. Environmental Protection Agency [EPA]
National Institutes of Environmental Health Sciences [NIEHS]
National Toxicology Program [NTP]
Cell-based models are critical for drug discovery. Determining the natural cytotoxic effects resulting from test compounds is an essential research activity. A CellTox Green Cytotoxicity Assay to monitor cytotoxicity in real time of continues cell culture during 40 hours of the compound treatment was used to screen Tox21 10K library compounds in Hek293 cells. CellTox Green Cytotoxicity Assay is a nonlytic, homogeneous, biofluorescent method to measure cytotoxicity in cell culture after experimental manipulation. The assay system uses a proprietary asymmetric cyanine dye that is excluded from viable cells but preferentially stains the dead cell's DNA. […] Viable cells produce no appreciable increases in fluorescence. Therefore, the fluorescence signal produced by the binding interaction with dead cell DNA is proportional to cytotoxicity.
The mixture of Hek293 cell suspension and reagents were dispensed at 600cells/6 ul/well in 1536-well tissue culture treated black solid bottom plates using a Multidrop dispenser. After the assay plates were incubated at a 37 C/5% CO2 incubator for 5 hours, 23 nL of compounds dissolved in DMSO, positive and negative controls was transferred to the assay plate by a pintool work station. The plates were incubated at 37 C for 40 hours. The fluorescence intensity were measured at 0h, 8h, 16h, 24h, 32h and 40h time points using ViewLux plate reader during compound treatment.
Take `C=CC(=O)OCCCl`: the outcome was inactive.

For `O=C(O)c1cn(C2CC2)c2cc(N3CCNCC3)c(F)cc2c1=O`, the outcome was inactive.

Regarding `C[C@H]1C[C@H]2[C@@H]3CCC4=CC(=O)C=C[C@]4(C)[C@H]3C(=O)C[C@]2(C)[C@@]1(O)C(=O)CO`, the call was inactive.

On to `CC(=O)NC(=O)c1ccccc1O`, for which the compound was called inactive.

Turning to `CC(=O)C1CCCCC1=O` (stereo not given), the result was inactive.

Turning to `CN(C)[C@@H]1C(=O)C(C(=O)NCN2CCCC2)=C(O)[C@@]2(O)C(=O)C3=C(O)c4c(O)cccc4[C@@](C)(O)C3C[C@@H]12` (stereo not given in full), the compound was classed as inactive.

On to `O=[N+]([O-])c1ccc(/C=N\O)o1`, for which the result was inactive.

Consider `COc1cc(-c2ccc(=O)[nH]n2)ccc1OC(F)F`, for which the compound was classed as inactive.

For `CC(=O)Oc1cccc(C)c1`, the result was inactive.

Turning to `O=S(=O)(O)c1cccc(S(=O)(=O)O)c1`, the outcome was inactive.

Turning to `CC1(C)[C@@H]2CC[C@@]1(C)[C@H](O)C2`, the result was inactive.

In the case of `COc1cc(C)nc(-n2nc(C)cc2OC)n1`, the outcome was inactive.

In the case of `CC[N+](C)(CC)CCOC(=O)C1c2ccccc2Oc2ccccc21`, the result was inactive.

Consider `CCCCCCCCN1CCCC1=O`, for which the compound was called inactive.

In the case of `CC(CO)(CO)[N+](=O)[O-]`, the result was inactive.

As for `O=[N+]([O-])c1cncn1CCN1CCOCC1`, the result was inactive.

Regarding `C=CCCC(=O)O`, the compound was called inactive.

For `CCCCOCCOC(=O)COc1cc(Cl)c(Cl)cc1Cl`, the compound was classed as inactive.

Turning to `CCC(C(=O)NC(=O)NC(C)=O)c1ccccc1` (stereo not given), the compound was classed as inactive.

For the compound `C=C(C)C(=O)OCC1CCCO1` (stereo not given), the compound was called inactive.

As to `CCOC(=O)COC(=O)c1ccccc1C(=O)OCC`, the compound was called inactive.

As to `CCN(Cc1ccccc1)c1ccccc1`, the result was inactive.

For the compound `O=C(O)CCCC[P+](c1ccccc1)(c1ccccc1)c1ccccc1`, the outcome was inactive.

Consider `CCN[C@H]1C[C@H](C)S(=O)(=O)c2sc(S(N)(=O)=O)cc21`, for which the result was inactive.

Take `O=C1CCCCCCCCCCCCCCO1`: the result was inactive.

In the case of `CC1=C(C/C=C(\C)CCC[C@H](C)CCC[C@H](C)CCCC(C)C)C(=O)c2ccccc2C1=O`, the call was inactive.

Consider `CC(C)CCCO`, for which the call was inactive.

On to `CN1[C@@H]2CC[C@H]1CC(OC(=O)C(O)c1ccccc1)C2` (stereo not given in full), for which the call was inactive.

Consider `NCCCC(N)(C(=O)O)C(F)F` (stereo not given), for which the compound was called inactive.

Take `C[N+](C)(CCOc1ccccc1)Cc1cccs1`: the result was inactive.

On to `CCOCC(C)O` (stereo not given), for which the compound was called inactive.

`CCOC(=O)OC(C)OC1=C(C(=O)Nc2ccccn2)N(C)S(=O)(=O)c2ccccc21` (stereo not given): the result was inactive.

In the case of `CCNS(=O)(=O)c1ccc(C)cc1`, the result was inactive.

Regarding `CCCCCCC#CC(=O)OC`, the outcome was inactive.

Take `Cc1nc(C2CCCCC2)c(-c2ccc(S(N)(=O)=O)c(F)c2)o1`: the result was inactive.

As for `O=S(=O)(O)c1cccc2ccccc12`, the compound was classed as inactive.

As for `Nc1ccn([C@@H]2O[C@H](CO)[C@@H](O)C2O)c(=O)n1` (stereo not given in full), the call was inactive.

`CO[Si](C)(OC)c1ccccc1`: the outcome was inactive.

With `COc1cccc(OC)c1C(=O)N[C@@H]1C(=O)N2[C@@H]1SC(C)(C)[C@@H]2C(=O)O`, the call was inactive.

As to `Cc1ccc(C(=O)c2ccc(CC(=O)O)n2C)cc1`, the compound was classed as inactive.
